Assay results: PubChem BioAssay (NCATS)
“And” between values parts separate entries of the source, which are not always exact repeats. Equal values may be shown once. Inconclusive results are not listed. Entries that show only a call come without a potency. Where a structure was tested more than once in an assay, its records may differ in their call. The source made the active and inactive calls. Calls come from the whole dose curve; as a rule, active = well fitted inhibition curve with a large enough effect; inconclusive = small, poorly fitted or top-dose-only effect; inactive = flat fitted curve, though single readings scatter.

Legend:
[1] = biological target: Glutathione peroxidase 1 (Homo sapiens) (UniProt P07203); assay: Primary qHTS Assay for Inhibitors of Recombinant Selenoprotein Glutathione Peroxidase 1 (GPX1) (AID 1845191); note: nearly all actives have a fitted effect of over 65% in size
Sequence of Glutathione peroxidase 1 (Homo sapiens) (P07203 whole entry, looked up): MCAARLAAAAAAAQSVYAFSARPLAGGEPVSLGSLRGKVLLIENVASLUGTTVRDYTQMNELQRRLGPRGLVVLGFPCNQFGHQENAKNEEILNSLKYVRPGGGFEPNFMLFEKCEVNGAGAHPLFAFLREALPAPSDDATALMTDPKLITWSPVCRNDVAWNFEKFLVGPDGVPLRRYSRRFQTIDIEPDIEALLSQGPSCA
Outline: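 NADPH consumption tracked by fluorescence at 340/450 nm between t=0 and t=15 min, room temperature. Final mix: 10 nM GPX1, 100 nM glutathione reductase, 1 mM GSH, 0.5 mM NADPH, 0.5 mM cumene hydroperoxide, 0.01% BSA; 30 min compound–enzyme preincubation.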

[2] = biological target: Phospholipid hydroperoxide glutathione peroxidase GPX4 (Homo sapiens) (UniProt P36969); assay: Primary qHTS Assay for Inhibitors of Recombinant Selenoprotein Glutathione Peroxidase 4 (GPX4) (AID 1845192); note: nearly all actives have a fitted effect of over 65% in size
Sequence of Phospholipid hydroperoxide glutathione peroxidase GPX4 (Homo sapiens) (P36969 whole entry, looked up): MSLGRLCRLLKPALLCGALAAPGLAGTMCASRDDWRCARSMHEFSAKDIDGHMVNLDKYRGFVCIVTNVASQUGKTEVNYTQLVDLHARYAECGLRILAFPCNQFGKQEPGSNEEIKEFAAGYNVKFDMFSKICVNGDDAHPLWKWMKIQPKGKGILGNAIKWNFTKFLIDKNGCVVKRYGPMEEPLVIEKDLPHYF
Outline: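 NADPH consumption followed by fluorescence at 340/450 nm, t=0 and after 15 min at room temperature. Reaction started with cumene hydroperoxide (0.5 mM final) after 30 min compound–GPX4 preincubation; final 200 nM GPX4, 100 nM GR, 1 mM GSH, 0.5 mM NADPH.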

[3] = biological target: Luciferin 4-monooxygenase (Photinus pyralis) (UniProt P08659); assay: Primary firefly luciferase (FLuc) qHTS assay for identification of artifact compounds. (AID 1845220); note: nearly all actives have a fitted effect of over 60% in size
Outline: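 FLuc 10 nM; luciferin 10 uM; ATP 10 uM; Tris-acetate pH 7.6, Mg-acetate 10 mM; 15 min RT preincubation; 5 min reaction; luminescence.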
Potency is the fitted concentration of half-maximal effect.

Row | SMILES | Potency [1] | Potency [2] | Potency [3]
1 | CCCCCCCCCCCCCC(=O)N[C@H](CO)[C@H](O)c1ccc([N+](=O)[O-])cc1 | inactive | inactive | 
2 | CS(=O)(=O)c1ccc(C2=C(c3ccccc3)C(=O)OC2)cc1 | inactive | inactive | inactive
3 | OC(c1cc(C(F)(F)F)nc2c(C(F)(F)F)cccc12)C1CCCCN1 (stereo unspecified) | inactive | inactive | 
4 | CC(C)C[C@@H](C(=O)N[C@H](C(=O)OC1CCCC1)c1ccccc1)[C@H](O)C(=O)NO | inactive | inactive | 
5 | CCCCn1c(=O)n(Cc2ccccc2F)c(=O)c2[nH]c(Cc3ccc(NC(C)=O)cc3)nc21 | inactive | inactive | inactive
6 | CCC(C)SSc1ncc[nH]1 (stereo unspecified) | inactive | inactive | 
7 | O=C(O)CCNc1cc(N2CCc3ccccc3CC2)nc(-c2ccccn2)n1 | inactive | inactive | inactive
8 | CNC(=O)c1cc(Oc2ccc(NC(=O)Nc3ccc(Cl)c(C(F)(F)F)c3)c(F)c2)ccn1 | inactive | inactive | inactive
9 | Cc1nc2c([nH]1)CCN(C(=O)c1ccc(NC(=O)c3ccccc3-c3ccccc3)cc1)c1ccccc1-2 | inactive | inactive | inactive
10 | CC[C@H](C)C(=O)O[C@H]1C[C@H](O)C=C2C=C[C@H](C)[C@H](CC[C@@H](O)C[C@@H](O)CC(=O)O)[C@H]21 | inactive | inactive | 
11 | CN(C)CC[C@H](CSc1ccccc1)Nc1ccc(S(=O)(=O)NC(=O)c2ccc(N3CCN(Cc4ccccc4-c4ccc(Cl)cc4)CC3)cc2)cc1[N+](=O)[O-] | inactive | inactive | 
12 | COC(=O)Nc1ccc(-c2nc(N3CCOCC3)c3cnn(C4CCN(C(=O)OC)CC4)c3n2)cc1 | inactive | inactive | 
13 | CCOc1ccccc1N=Nc1c(C)[nH]n(-c2nc(-c3ccccc3)cs2)c1=O | inactive | inactive | 
14 | C[C@@H]1CCO[C@H]2Cn3cc(C(=O)NCc4ccc(F)cc4F)c(=O)c(O)c3C(=O)N12 | inactive | inactive | inactive
15 | CC(NCCc1ccc(O)cc1)C(O)c1ccc(O)cc1 (stereo unspecified) | inactive | inactive | 
16 | Cc1ccccc1C(C(=O)NC1CCCCC1)N(C(=O)CNc1ccc(C#N)cc1)c1cccc(F)c1 (stereo unspecified) | inactive | inactive | inactive

Row | SMILES | Potency [1] | Potency [2] | Potency [3]
17 | CCCCc1ccc(NS(=O)(=O)c2ccc(C)c(C(=O)N3CCN(c4cccc(C)c4C)CC3)c2)cc1 | inactive | inactive | 
18 | CCC(=O)NCC[C@@H]1CCc2ccc3c(c21)CCO3 | inactive | inactive | 
19 | CNc1nc(Nc2ccc(C(=O)N3CCOCC3)cc2OC)ncc1Cl | inactive | inactive | inactive
20 | COc1cc(Nc2nc3ccccc3nc2NS(=O)(=O)c2ccc(NC(=O)c3ccc(C)c(OC)c3)cc2)cc(OC)c1 | inactive | inactive | inactive
21 | O=C(c1ccc(C(=O)N2CCC(N3CCCC3)CC2)c(Nc2ccccc2)c1)N1CCC(N2CCCC2)CC1 | inactive | inactive | inactive
22 | COc1ccnc(CS(=O)c2nc3ccc(OC(F)F)cc3[nH]2)c1OC (stereo unspecified) | 9.04 µM (active) and inactive | 16.1 µM (active) | 
23 | C[C@@H](N)c1ccc(C(=O)Nc2ccnc3[nH]ccc23)cc1 | inactive | inactive | inactive
24 | N#CC1(c2cccc(C(=O)Nc3cc(Oc4ccc5nc(NC(=O)C6CC6)sc5n4)ccc3F)c2Cl)CC1 | inactive | inactive | inactive
25 | CCN(CCO)CCCOc1ccc2c(Nc3cc(CC(=O)Nc4cccc(F)c4)[nH]n3)ncnc2c1 | inactive | inactive | inactive
26 | Cn1c(=O)c(-c2c(Cl)cccc2Cl)cc2cnc(Nc3cccc(C(=O)O)c3)nc21 | inactive | inactive | 0.379 µM (active)
27 | CCc1cccc(CC)c1NC(=O)N1Cc2[nH]nc(NC(=O)c3ccc(N4CCN(C)CC4)cc3)c2C1 | inactive | inactive | inactive
28 | CN(C)c1nc(Cc2ccc(NC(=O)c3ccc(C(F)(F)F)cc3)cc2)nc(N(C)C)c1CC(=O)O | inactive | inactive | inactive
29 | O=C(Nc1cccc(Cl)c1)Nc1ncc(CCNc2ncnc3ccsc23)s1 | inactive | inactive | 
30 | Cc1nn(Cc2ccccc2Cl)c(C)c1CN(C)CC(O)COc1ccc(Cl)cc1 (stereo unspecified) | inactive | inactive | 
31 | CCC(c1ccc(O)cc1)C(CC)c1ccc(O)cc1 (stereo unspecified) | inactive | inactive | 
32 | CC(C)(C)c1nc(-c2cccc(NS(=O)(=O)c3c(F)cccc3F)c2F)c(-c2ccnc(N)n2)s1 | inactive | inactive and 12.8 µM (active) and 11.2 µM (active) | inactive
